Among the data in PubChem BioAssay (NCI) are growth inhibition values, retold here.

This is part of a sample that, as a whole, favours compounds with a hit. Of some 79,000 tested, about 15% had one in any assay. Active and inactive are the calls of the source. Cut-off read from the data, not from the text of the source: active = growth inhibition above about 70%; inactive = the rest.

A short description of this experiment: NCI Yeast Anticancer Drug Screen. Data for the mlh1 rad18 strain (AID 175). To be noted: S. cerevisiae mlh1 rad18 strain growth inhibition; at 50.0 µM; active compounds read high. Put shortly: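 Inhibition values reflect reduced growth of mutant yeast versus vehicle-treated controls following compound exposure; the mutations affect DNA damage repair.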
As to `C=C1C(=O)C23C(O)CC4C5(C)CCCC4(C(O)OC5)C2C(OC(C)=O)CC1C3O` (stereo not given), the growth inhibition is 0.75% (inactive).

`O=C(O)CCCCC(=O)c1cc(O)ccc1O`: the growth inhibition was -3.45% (inactive).

Regarding `COc1nc(NC2OC(COC(C)=O)C(OC(C)=O)C(OC(C)=O)C2OC(C)=O)c(-c2csc(N)n2)c(=O)n1C` (stereo not given), the growth inhibition was -4.55% (inactive).

In the case of `CSc1ccc(/C=C/c2ccnc3ccccc23)cc1`, the growth inhibition was 7.95% (inactive).

In the case of `Clc1cnnc(Cl)c1N/N=C/c1ccco1`, the growth inhibition is -7.55% (inactive).

For the molecule `C/C(=C(/O)c1ccc(Cl)cc1)c1nc2cc(Cl)cc([N+](=O)[O-])c2[nH]c1=O`, the growth inhibition was 53.5% (inactive).

For `CC(=O)Nc1ccc2c(c1)N(O)C(=O)C2(C)C`, the growth inhibition was -0.6% (inactive).

As to `CCN(C(=O)CCl)c1ccccc1`, the growth inhibition is 14.2% (inactive).

Consider `C[C@H](CCc1nc(C#N)c(N)o1)[C@H]1CC[C@H]2[C@@H]3CCC4C[C@@H](O)CC[C@]4(C)[C@H]3C[C@@H](O)[C@]12C` (stereo not given in full), for which the growth inhibition was 46% (inactive).

Turning to `COc1cccc(NC(=O)CC(=O)NN2C(=O)/C(=C/c3ccc(N(CCC#N)CCC#N)cc3)N=C2c2cc([N+](=O)[O-])ccc2Cl)c1`, the growth inhibition was 14.6% (inactive).

Take `Cc1cc(C)c(COCc2c(C)cc(C)cc2C)c(C)c1`: the growth inhibition is 12.8% (inactive).

Take `Cc1nc2c(Cl)cc(Cl)cc2c(Cl)c1CCCl`: the growth inhibition was 45.6% (inactive).

`COc1ccc(OC)c(NC(=O)Nc2nccs2)c1`: the growth inhibition is 32.5% (inactive).

As for `Cc1ccc2ccccc2c1CC(=O)NN`, the growth inhibition was -8.95% (inactive).

In the case of `CCC12C[N+]3([O-])CCc4c([nH]c5ccccc45)C(C(=O)OC)(c4cc5c(cc4OC)N(C)C4C(O)(C(=O)OC)C(OC(C)=O)C6(CC)C=CCN7CCC54C76)CC(C3)C1O2` (stereo not given), the growth inhibition was -31.7% (inactive).
